The structures appear in SMILES notation. About 83,000 compounds went through this panel and 20% of them were active in at least one assay; those are over-represented in the sample as a whole.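 Testing used 96-well plates and a 48-hour single-concentration exposure. Example: -40 means 40% of the starting cells died.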 A number with no mark means an inactive call. Active and inactive are the calls of the source. How the source made its calls: active means growth percent below 10; inactive means the rest.

The subject of one assay is PC-3 prostate. The experiment in a line: NCI-60 one-dose screen, 48 h (100 = growth as untreated, 0 = no growth, -100 = all killed). The note with it: 10 µM unless noted.
In the case of `COc1cccc2cc(-c3cc4ccccc4[nH]3)/c(=N/C(=S)Nc3ccc(C)cc3)oc12`, the growth is 55.6%.

In the case of `CN1C(=O)N(C)C2NC(N/N=C/c3ccccc3)=NC21` (stereo unspecified), the growth is 95.6%.

In the case of `COc1cc(-c2cc(=O)oc3cc(O)ccc23)cc(OC)c1OC`, the growth is 71.9%.

As to `COc1ccccc1/C=N/NC1=NC2C(N1)N(C)C(=O)N2C` (stereo unspecified), the growth is 95.4%.

Consider `CCN(CC)CCSCCCNc1c(C)cnc2cc(Cl)ccc12`, for which the growth was 85.1%.

For `COc1cc(Nc2cc(O)c3c(=O)cc(-c4ccccc4)oc3c2)cc(OC)c1`, the growth was 27.8%.

For the molecule `NC(=O)c1ncn(C2OC(CO)C(O)C2O)n1` (stereo unspecified), the growth is 85.2%.

Regarding `C(=N\Nc1ncc(-c2cc3cc4c(cc3o2)OCO4)s1)/c1c[nH]c2ccccc12`, the growth was 1.87% (active).

As to `c1ccc(C2CC(c3cccc(Nc4ccncc4)c3)=NN2c2ccccc2)cc1` (stereo unspecified), the growth was 54.5%.

In the case of `CC1=NNC(=O)C1CCC(=O)N/N=C(\C)c1ccc2ccccc2c1` (stereo unspecified), the growth was 94.9%.

`O=C(N/N=C/c1ccncc1)c1ccccc1Nc1cccc(C(F)(F)F)c1`: the growth was 75.8%.

`COc1ccc(Nn2c(SCC(=O)Nc3nc(-c4ccc(Cl)cc4)cs3)nc(C)c2C)cc1`: the growth was 35.7%.

In the case of `COc1c(Cl)cc(Cl)c2ccc(C=C3C(=O)N(C)C(=O)N(C)C3=O)nc12`, the growth was 99.4%.

On to `Cc1cccc(C)c1-c1cc(Cc2ccc(Cl)cc2)c(=O)[nH]n1`, for which the growth is 97.2%.

As to `CCN1C(=O)N(CC)C2C1NN=c1s/c(=C3\C(=O)Nc4ccccc43)c(=O)n12` (stereo unspecified), the growth was 22.6%.

Turning to `CC(=O)Nc1ccc(C(=O)Nc2cc(-c3ccccc3)ccc2N)cc1`, the growth is 64.7%.

On to `CN1CCN(c2cc(F)c(NC3=C(Cl)C(=O)c4ncccc4C3=O)c(F)c2)CC1`, for which the growth was 11.8%.

On to `Clc1nc(Cl)c2ncn(CC3(Cn4cnc5c(Cl)nc(Cl)nc54)COC3)c2n1`, for which the growth is -98.4% (active).

For `CC(C)(C)CC(C)(C)Nc1c(-c2ccc(C(F)(F)F)cc2)nc2cnccn12`, the growth is 68.5%.

For `CCC(C)N(CCNc1cc(OC)cc2cccnc12)CCC(C)C` (stereo unspecified), the growth was 79.3%.

As to `Cn1c(COC(=O)NCCc2ccccn2)nc2c(N3CCOCC3)nc(Cl)nc21`, the growth is 18.4%.

Consider `BrC(Br)(Br)c1cnc2ccccc2n1`, for which the growth was 62.3%.

Turning to `Clc1ccc(N2N=C(c3cccc(Nc4ccncc4)c3)CC2c2ccc3c(c2)OCO3)cc1` (stereo unspecified), the growth is 31.3%.

For the molecule `COc1cc(CNC(=O)CCCCC[P+](c2ccccc2)(c2ccccc2)c2ccccc2)c(OC)c2c1OCO2`, the growth is 63.2%.

Regarding `CC[C@@]12C=CCN3CC[C@]4(c5cc(NC(=O)COc6cc(OCC(=O)Nc7cc8c(cc7OC)N(C)[C@H]7[C@@](O)(C(=O)OC)[C@H](OC(C)=O)[C@]9(CC)C=CCN%10CC[C@]87[C@@H]%109)cc7oc(-c8ccccc8)cc(=O)c67)c(OC)cc5N(C)[C@@H]4[C@](O)(C(=O)OC)[C@H]1OC(C)=O)[C@H]32`, the growth is 23%.

For `O=C1Nc2c(ccc(Cl)c2Cl)/C1=C/c1ccc(O)cc1`, the growth was 98.1%.

For the molecule `COc1ccc(/C=C(/c2ccccc2)[N+](=O)[O-])cc1`, the growth was -56.7% (active).

As to `COc1ccccc1/C=C1\Oc2cc(OCCCN3CCCC3)ccc2C1=O`, the growth is 85.8%.

`COc1ccc(/C=C\c2nc3ccccc3s2)cc1OP(=O)(O)O`: the growth was 43.5%.

Consider `COc1ccc(-c2c[nH]c(C(=O)O)c2-c2cc(OC)c3c(c2OC)OCO3)cc1`, for which the growth is 103%.

For the molecule `COc1ccc(C(=O)c2cc3c(N)c(C(=O)Nc4cccc(Cl)c4C)sc3nc2C)cc1`, the growth was 21.7%.

For the molecule `O=C(/C=C\c1ccc(OCCCCCC[P+](c2ccccc2)(c2ccccc2)c2ccccc2)cc1)c1ccc2c(c1)OCCO2`, the growth is 6.58% (active).

As to `Cc1cccc(Oc2ccc(Nc3ncnc4ccc(NC(=O)CNCCO)cc34)cc2Cl)c1`, the growth is 61.4%.

On to `O=C(CSc1nc2sc3c(c2c(=O)n1Cc1ccccc1)CCCC3)N1CCN(c2ccccc2)CC1`, for which the growth is 83.2%.

Take `Cc1cccc(Oc2ccc(Nc3ncnc4ccc(NC(=O)CN(C)C)cc34)cc2Cl)c1`: the growth was 40.7%.

Turning to `O=C1/C(=C/c2ccc(O)cc2)COc2ccc(-c3ccccc3)cc21`, the growth is 60%.

Take `COc1ccc(C(=O)c2cc3c(N)c(C(=O)Nc4cccc(OC)c4)sc3nc2C)cc1`: the growth is 28.7%.

Regarding `NS(=O)(=O)c1cccc(NC(=O)C(=O)C2C(=O)Nc3ccccc32)c1` (stereo unspecified), the growth was 88.8%.

The next assay has as its system SK-MEL-5 melanoma. The description is as above. The note with it: 10 µM unless noted.
As to `COc1cccc2cc(-c3cc4ccccc4[nH]3)/c(=N/C(=S)Nc3ccc(C)cc3)oc12`, the growth is 73.8%.

As for `CN1C(=O)N(C)C2NC(N/N=C/c3ccccc3)=NC21` (stereo unspecified), the growth is 102%.

On to `COc1cc(-c2cc(=O)oc3cc(O)ccc23)cc(OC)c1OC`, for which the growth is 91.4%.

Take `COc1ccccc1/C=N/NC1=NC2C(N1)N(C)C(=O)N2C` (stereo unspecified): the growth was 100%.

With `CCN(CC)CCSCCCNc1c(C)cnc2cc(Cl)ccc12`, the growth was 75.3%.

In the case of `COc1cc(Nc2cc(O)c3c(=O)cc(-c4ccccc4)oc3c2)cc(OC)c1`, the growth is 28.6%.

With `NC(=O)c1ncn(C2OC(CO)C(O)C2O)n1` (stereo unspecified), the growth was 99.1%.

As to `C(=N\Nc1ncc(-c2cc3cc4c(cc3o2)OCO4)s1)/c1c[nH]c2ccccc12`, the growth was 5.79% (active).

With `c1ccc(C2CC(c3cccc(Nc4ccncc4)c3)=NN2c2ccccc2)cc1` (stereo unspecified), the growth is 75.3%.

As for `CC1=NNC(=O)C1CCC(=O)N/N=C(\C)c1ccc2ccccc2c1` (stereo unspecified), the growth was 105%.

`O=C(N/N=C/c1ccncc1)c1ccccc1Nc1cccc(C(F)(F)F)c1`: the growth is 76%.

For `COc1ccc(Nn2c(SCC(=O)Nc3nc(-c4ccc(Cl)cc4)cs3)nc(C)c2C)cc1`, the growth is -21.5% (active).

On to `COc1c(Cl)cc(Cl)c2ccc(C=C3C(=O)N(C)C(=O)N(C)C3=O)nc12`, for which the growth is 101%.

For `Cc1cccc(C)c1-c1cc(Cc2ccc(Cl)cc2)c(=O)[nH]n1`, the growth was 98.8%.

In the case of `CCN1C(=O)N(CC)C2C1NN=c1s/c(=C3\C(=O)Nc4ccccc43)c(=O)n12` (stereo unspecified), the growth is 19.5%.

With `CC(=O)Nc1ccc(C(=O)Nc2cc(-c3ccccc3)ccc2N)cc1`, the growth is 68.3%.

On to `CN1CCN(c2cc(F)c(NC3=C(Cl)C(=O)c4ncccc4C3=O)c(F)c2)CC1`, for which the growth is -91.7% (active).

In the case of `Clc1nc(Cl)c2ncn(CC3(Cn4cnc5c(Cl)nc(Cl)nc54)COC3)c2n1`, the growth is -96.2% (active).

On to `CC(C)(C)CC(C)(C)Nc1c(-c2ccc(C(F)(F)F)cc2)nc2cnccn12`, for which the growth is 90%.

As to `CCC(C)N(CCNc1cc(OC)cc2cccnc12)CCC(C)C` (stereo unspecified), the growth is 95.2%.

Consider `Cn1c(COC(=O)NCCc2ccccn2)nc2c(N3CCOCC3)nc(Cl)nc21`, for which the growth is 3.6% (active).

In the case of `BrC(Br)(Br)c1cnc2ccccc2n1`, the growth was 73.9%.

Take `Clc1ccc(N2N=C(c3cccc(Nc4ccncc4)c3)CC2c2ccc3c(c2)OCO3)cc1` (stereo unspecified): the growth is 30.9%.

As for `COc1cc(CNC(=O)CCCCC[P+](c2ccccc2)(c2ccccc2)c2ccccc2)c(OC)c2c1OCO2`, the growth is 84.3%.

For the molecule `CC[C@@]12C=CCN3CC[C@]4(c5cc(NC(=O)COc6cc(OCC(=O)Nc7cc8c(cc7OC)N(C)[C@H]7[C@@](O)(C(=O)OC)[C@H](OC(C)=O)[C@]9(CC)C=CCN%10CC[C@]87[C@@H]%109)cc7oc(-c8ccccc8)cc(=O)c67)c(OC)cc5N(C)[C@@H]4[C@](O)(C(=O)OC)[C@H]1OC(C)=O)[C@H]32`, the growth was 103%.

As for `O=C1Nc2c(ccc(Cl)c2Cl)/C1=C/c1ccc(O)cc1`, the growth is 87.1%.

Regarding `COc1ccc(/C=C(/c2ccccc2)[N+](=O)[O-])cc1`, the growth was -91.5% (active).

As for `COc1ccccc1/C=C1\Oc2cc(OCCCN3CCCC3)ccc2C1=O`, the growth was 79.8%.

Regarding `COc1ccc(/C=C\c2nc3ccccc3s2)cc1OP(=O)(O)O`, the growth was 21.8%.

In the case of `COc1ccc(-c2c[nH]c(C(=O)O)c2-c2cc(OC)c3c(c2OC)OCO3)cc1`, the growth is 102%.

For `COc1ccc(C(=O)c2cc3c(N)c(C(=O)Nc4cccc(Cl)c4C)sc3nc2C)cc1`, the growth is -23.8% (active).

In the case of `O=C(/C=C\c1ccc(OCCCCCC[P+](c2ccccc2)(c2ccccc2)c2ccccc2)cc1)c1ccc2c(c1)OCCO2`, the growth is -98.3% (active).

With `Cc1cccc(Oc2ccc(Nc3ncnc4ccc(NC(=O)CNCCO)cc34)cc2Cl)c1`, the growth is 77.6%.

Turning to `O=C(CSc1nc2sc3c(c2c(=O)n1Cc1ccccc1)CCCC3)N1CCN(c2ccccc2)CC1`, the growth was 98.5%.

As for `Cc1cccc(Oc2ccc(Nc3ncnc4ccc(NC(=O)CN(C)C)cc34)cc2Cl)c1`, the growth is 39.9%.

`O=C1/C(=C/c2ccc(O)cc2)COc2ccc(-c3ccccc3)cc21`: the growth is 81.7%.

Take `COc1ccc(C(=O)c2cc3c(N)c(C(=O)Nc4cccc(OC)c4)sc3nc2C)cc1`: the growth was 15.3%.

Regarding `NS(=O)(=O)c1cccc(NC(=O)C(=O)C2C(=O)Nc3ccccc32)c1` (stereo unspecified), the growth was 96.7%.

The values are drawn from PubChem BioAssay (NCI).
